Inconclusive results are not listed. Activity calls are given as the source filed them. Unless noted, the call rests on the fitted dose curve.
Columns and labels:
[1] = qHTS assay to identify small molecule agonists of the peroxisome proliferator-activated receptor delta (PPARd) signaling pathway - cell viability counter screen (AID 743211; active means well fitted curve in the direction sought with a large enough effect in the repeat runs; an effect the other way counts as inactive or inconclusive; further: on the % scale 0 is the no-effect control and ±100 the full control effect; nearly all actives have a fitted effect of over 55% in size)
Summary of the method: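 Multiplexed format: after the 2 h room-temperature LiveBLAzer B/G FRET step, CellTiter-Glo was added to the same wells. Luminescence after 30 min gave cell viability; compound exposure was 17 h at 37C.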

[2] = biological target: Peroxisome proliferator-activated receptor delta (Homo sapiens) (UniProt Q03181); assay: qHTS assay to identify small molecule agonists of the peroxisome proliferator-activated receptor delta (PPARd) signaling pathway (AID 743212); further: on the % scale 0 is the no-effect control and ±100 the full control effect
Summary of the method: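 GeneBLAzer UAS-bla HEK293H cells carrying a PPARδ construct were exposed to compounds at 37 °C. Beta-lactamase activity was read by FRET fluorescence after 2 h at room temperature with LiveBLAzer B/G substrate.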

[3] = biological target: Peroxisome proliferator-activated receptor delta (Homo sapiens) (UniProt Q03181); assay: qHTS assay to identify small molecule antagonists of the peroxisome proliferator-activated receptor delta (PPARd) signaling pathway (AID 743215; active means well fitted inhibition curve with a large enough effect in the signal ratio in the repeat runs, not every such curve was filed as active; the % refers to the signal ratio;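 further: cells stimulated with agonist L165041 at 300 nM final during compound exposure; series mostly up to about 62 µM; on the % scale 0 is the no-effect control and ±100 the full control effect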)
Summary of the method: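 PPARd UAS-bla HEK293H cells were pre-incubated 5 h at 37 C, then given test compounds in DMSO plus agonist L165041 (300 nM final). After 17 h at 37 C, beta-lactamase FRET substrate was added; fluorescence read after 2 h at room temperature.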

[4] = biological target: Bile acid receptor (Homo sapiens) (UniProt Q96RI1); assay: qHTS assay to identify small molecule antagonists of the farnesoid-X-receptor (FXR) signaling pathway (AID 743217; active means well fitted inhibition curve with a large enough effect in the signal ratio in the repeat runs, not every such curve was filed as active; the % refers to the signal ratio; further: on the % scale 0 is the no-effect control and ±100 the full control effect)
Summary of the method: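 FXR-UAS-bla HEK 293T cells pre-incubated 5 h at 37 °C, then exposed to compounds with chenodeoxycholic acid (50 uM final) for 16 h at 37 °C. Beta-lactamase reporter read by LiveBLAzer B/G FRET substrate fluorescence after 2 h at room temperature.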

[5] = qHTS assay to identify small molecule agonists of the farnesoid-X-receptor (FXR) signaling pathway - cell viability counter screen (AID 743218; active means well fitted curve in the direction sought with a large enough effect in the repeat runs; an effect the other way counts as inactive or inconclusive; further: on the % scale 0 is the no-effect control and ±100 the full control effect; nearly all actives have a fitted effect of over 45% in size)
Summary of the method: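 FXR-UAS-bla HEK 293T cells, plated 5 h at 37 C, were exposed to compounds for 16 h at 37 C. CellTiter-Glo was then added to the same wells as the bla readout; luminescence read after 30 min at room temperature.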

[6] = biological target: Bile acid receptor (Homo sapiens) (UniProt Q96RI1); assay: qHTS assay to identify small molecule agonists of the farnesoid-X-receptor (FXR) signaling pathway (AID 743220; active means well fitted activation curve with a large enough effect in the signal ratio in the repeat runs, not every such curve was filed as active; the % refers to the signal ratio; further: on the % scale 0 is the no-effect control and ±100 the full control effect)
Summary of the method: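 Beta-lactamase reporter under UAS control in GeneBLAzer FXR HEK 293T cells (5000/well) measured with LiveBLAzer FRET substrate after 2 h at room temperature. Compound exposure lasted 16 h at 37C.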

[7] = qHTS assay to identify small molecule antagonists of the farnesoid-X-receptor (FXR) signaling pathway - cell viability counter screen (AID 743221; active means well fitted cell-killing curve with a large enough effect in the repeat runs, not every such curve was filed as active; further: on the % scale 0 is the no-effect control and ±100 the full control effect; nearly all actives have a fitted effect of over 50% in size)
Summary of the method: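 CellTiter-Glo, 30 min RT, luminescence; same wells as the LiveBLAzer FRET read. Cells: FXR-UAS-bla HEK 293T. Treatment: compound with chenodeoxycholic acid 50 uM final, 16 h at 37 C.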

[8] = biological target: Vitamin D3 receptor (Homo sapiens) (UniProt P11473); assay: qHTS assay to identify small molecule agonists of the vitamin D receptor (VDR) signaling pathway (AID 743222); further: on the % scale 0 is the no-effect control and ±100 the full control effect
Summary of the method: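 VDR-bla cells were plated 4 h at 37C/5% CO2, then exposed to compounds in DMSO for 16 h. After LiveBLAzer B/G FRET substrate addition and 2 h at room temperature, beta-lactamase reporter fluorescence was read.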

[9] = biological target: Vitamin D3 receptor (Homo sapiens) (UniProt P11473); assay: qHTS assay to identify small molecule antagonists of the vitamin D receptor (VDR) signaling pathway (AID 743223; active means well fitted inhibition curve with a large enough effect in the signal ratio in the repeat runs, not every such curve was filed as active; the % refers to the signal ratio; further: on the % scale 0 is the no-effect control and ±100 the full control effect)
Summary of the method: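 After VDR-bla cells are plated and left 4 h at 37C, DMSO-dissolved compounds and 3 nM (final) calcitriol agonist are added. Incubation continues 16 h at 37C; FRET beta-lactamase substrate then develops 2 h at room temperature.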

[10] = qHTS assay to identify small molecule agonists of the vitamin D receptor (VDR) signaling pathway - cell viability counter screen (AID 743224; active means well fitted curve in the direction sought with a large enough effect in the repeat runs; an effect the other way counts as inactive or inconclusive; further: series mostly up to about 63 µM; on the % scale 0 is the no-effect control and ±100 the full control effect; nearly all actives have a fitted effect of over 50% in size)
Summary of the method: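 VDR-bla cells were preincubated 4 h at 37C/5% CO2, then exposed to compounds for 16 h. After the 2 h room-temperature bla FRET read, CellTiter-Glo was added to the same wells and luminescence read after 30 min.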

[11] = qHTS assay to identify small molecule antagonists of the vitamin D receptor (VDR) signaling pathway - cell viability counter screen (AID 743225; active means well fitted curve in the direction sought with a large enough effect in the repeat runs; an effect the other way counts as inactive or inconclusive; further: on the % scale 0 is the no-effect control and ±100 the full control effect; nearly all actives have a fitted effect of over 50% in size)
Summary of the method: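 Cytotoxicity toward the VDR-bla HEK 293T line was scored by ATP-based CellTiter-Glo luminescence, read in the wells already used for the beta-lactamase readout after 16 h compound treatment under 3 nM 1-alpha,25-dihydroxyvitamin D3 stimulation.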

[12] = qHTS assay to identify small molecule agonists of the NFkB signaling pathway (AID 1159509; active means well fitted curve in the direction sought with a large enough effect in the signal ratio in the repeat runs, not every such curve was filed as active; the % refers to the signal ratio)
Summary of the method: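 ME-180 NFkB-bla, 2,000 cells/well, overnight plating; cpd pinned in DMSO, 5 h 37 C; B/G FRET substrate 1.5 h RT; ex 405, em 460/530 nm.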

[13] = qHTS assay to identify small molecule agonists of the NFkB signaling pathway - cell viability counter screen (AID 1159515); further: series mostly up to about 61 µM; on the % scale 0 is the no-effect control and ±100 the full control effect; nearly all actives have a fitted effect of over 55% in size
Summary of the method: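 NFkB-bla ME-180 cells, 2,000/well, were plated overnight at 37 C, 5% CO2, then exposed to compounds in DMSO for 5 hr. After the bla FRET read, CellTiter-Glo was added to the same wells; luminescence was read after 30 min at room temperature.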

[14] = qHTS assay to identify small molecule agonists of the endoplasmic reticulum stress response signaling pathway (AID 1159516; active means well fitted activation curve with a large enough effect in the signal ratio in the repeat runs, not every such curve was filed as active; the % refers to the signal ratio; further: on the % scale 0 is the no-effect control and ±100 the full control effect)
Summary of the method: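 CellSensor ESRE-bla HeLa cells, carrying a beta-lactamase reporter driven by the ER stress response element, were plated overnight and exposed to compounds for 5 hr at 37 C. Reporter activity was read as FRET substrate fluorescence after 2 hr at room temperature.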

[15] = qHTS assay to identify small molecule agonists of the endoplasmic reticulum stress response signaling pathway - cell viability counter screen (AID 1159517); further: series mostly up to about 61 µM; on the % scale 0 is the no-effect control and ±100 the full control effect; nearly all actives have a fitted effect of over 50% in size
Summary of the method: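 ESRE-bla HeLa cells, 1,500 per well, seeded overnight then treated with compounds for 5 hr at 37 C. After the beta-lactamase read, viability in the same wells is measured by CellTiter-Glo luminescence after 30 min at room temperature.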

[16] = qHTS assay to identify small molecule antagonists of the retinoid-related orphan receptor gamma (ROR-gamma) signaling pathway - cell viability counter screen (AID 1159520; active means well fitted curve in the direction sought with a large enough effect in the repeat runs; an effect the other way counts as inactive or inconclusive)
Summary of the method: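 Tet-on ROR gamma CHO cells were given compounds for 2 hr, then doxycycline hyclate at 1 uM final, and incubated 16 hr at 37 C. Viability was measured as ATP content by CellTiter-Glo luminescence.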

[17] = qHTS assay to identify small molecule agonists of the AP-1 signaling pathway - cell viability counter screen (AID 1159525); further: nearly all actives have a fitted effect of over 55% in size
Summary of the method: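 AP-1-bla ME-180 cells in Opti-MEM with 0.5% dialyzed FBS, compound exposure 5 h at 37 C in 15-point titration. Viability read in the same wells as ATP content by CellTiter-Glo luminescence, normalised to tetra-n-octylammonium bromide and DMSO controls.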

[18] = qHTS assay to identify small molecule agonists of the AP-1 signaling pathway (AID 1159526); further: on the % scale 0 is the no-effect control and ±100 the full control effect
[19] = qHTS assay to identify small molecule antagonists of the peroxisome proliferator-activated receptor delta (PPARd) signaling pathway - cell viability counter screen (AID 743213; active means well fitted curve in the direction sought with a large enough effect in the repeat runs; an effect the other way counts as inactive or inconclusive)
Summary of the method: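 PPARd-bla HEK293H cells (3000/well) got compound plus 300 nM L165041 agonist for 17 h at 37 C. Viability in the same wells came from CellTiter-Glo luminescence after 30 min at room temperature.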

Chain of Bile acid receptor (Homo sapiens) (Q96RI1 whole entry, looked up): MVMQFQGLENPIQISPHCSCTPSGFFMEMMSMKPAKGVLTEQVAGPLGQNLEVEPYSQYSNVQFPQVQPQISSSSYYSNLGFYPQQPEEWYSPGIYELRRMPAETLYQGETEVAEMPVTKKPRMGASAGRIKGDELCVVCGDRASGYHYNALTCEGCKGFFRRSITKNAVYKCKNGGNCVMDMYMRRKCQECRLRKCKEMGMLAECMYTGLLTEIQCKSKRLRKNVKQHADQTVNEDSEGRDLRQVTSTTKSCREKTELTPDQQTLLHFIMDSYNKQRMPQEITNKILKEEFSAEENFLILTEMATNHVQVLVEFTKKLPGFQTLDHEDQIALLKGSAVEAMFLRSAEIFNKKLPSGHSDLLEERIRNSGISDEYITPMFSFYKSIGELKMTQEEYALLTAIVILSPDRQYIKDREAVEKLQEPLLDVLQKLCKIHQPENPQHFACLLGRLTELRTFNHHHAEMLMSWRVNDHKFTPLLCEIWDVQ
Chain of Peroxisome proliferator-activated receptor delta (Homo sapiens) (Q03181 whole entry, looked up): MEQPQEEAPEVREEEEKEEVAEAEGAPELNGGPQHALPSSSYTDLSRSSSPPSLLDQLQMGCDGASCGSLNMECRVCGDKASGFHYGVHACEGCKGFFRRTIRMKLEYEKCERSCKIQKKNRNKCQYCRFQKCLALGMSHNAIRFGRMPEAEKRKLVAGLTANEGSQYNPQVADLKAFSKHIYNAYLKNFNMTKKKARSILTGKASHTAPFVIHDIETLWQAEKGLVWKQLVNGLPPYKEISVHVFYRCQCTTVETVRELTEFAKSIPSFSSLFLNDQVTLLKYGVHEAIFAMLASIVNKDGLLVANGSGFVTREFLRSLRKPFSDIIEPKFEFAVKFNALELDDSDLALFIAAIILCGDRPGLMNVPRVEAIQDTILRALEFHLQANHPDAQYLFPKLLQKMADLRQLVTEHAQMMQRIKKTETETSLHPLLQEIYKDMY
Chain of Vitamin D3 receptor (Homo sapiens) (P11473 whole entry, looked up): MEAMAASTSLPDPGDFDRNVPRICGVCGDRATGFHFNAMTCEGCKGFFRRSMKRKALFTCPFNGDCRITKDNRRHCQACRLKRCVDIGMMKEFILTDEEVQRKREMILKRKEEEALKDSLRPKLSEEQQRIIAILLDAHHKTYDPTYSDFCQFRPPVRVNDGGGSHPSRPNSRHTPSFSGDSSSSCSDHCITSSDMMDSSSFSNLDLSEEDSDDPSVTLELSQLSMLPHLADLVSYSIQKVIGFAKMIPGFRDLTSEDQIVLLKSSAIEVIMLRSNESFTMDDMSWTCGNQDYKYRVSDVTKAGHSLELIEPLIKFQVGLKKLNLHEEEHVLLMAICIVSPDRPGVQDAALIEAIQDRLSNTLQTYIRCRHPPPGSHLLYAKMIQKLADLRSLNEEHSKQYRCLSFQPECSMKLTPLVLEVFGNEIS

CCCCCCCCCOC(C)=O
inactive: Potency [1] | Potency [2] | Potency [3] | Potency [4] | Potency [5] | Potency [6] | Potency [7] | outcome [8] | outcome [9] | Potency [10] | Potency [11] | outcome [12] | outcome [13] | outcome [14] | outcome [15] | Potency [16] | outcome [17] | outcome [18]

CCC(C)(O)CCC=C(C)C (stereo unspecified)
inactive: Potency [1] | Potency [2] | Potency [19] | Potency [3] | Potency [5] | Potency [7] | outcome [8] | outcome [9] | Potency [10] | outcome [12] | outcome [13] | outcome [14] | outcome [15] | Potency [16] | outcome [17] | outcome [18]

O=C(O)Cc1ccc(-c2ccccc2)cc1
inactive: Potency [1] | Potency [2] | Potency [19] | Potency [3] | Potency [5] | Potency [7] | outcome [8] | outcome [9] | Potency [10] | outcome [12] | outcome [13] | outcome [14] | outcome [15] | Potency [16] | outcome [17] | outcome [18]

ON(Cc1ccccc1)Cc1ccccc1
inactive: Potency [1] | Potency [2] | Potency [19] | Potency [3] | Potency [5] | Potency [7] | outcome [8] | Potency [11] | outcome [12] | outcome [13] | outcome [14] | outcome [15] | Potency [16] | outcome [17] | outcome [18]

Fc1c(F)c(F)c(Br)c(F)c1F
inactive: Potency [1] | Potency [2] | Potency [19] | Potency [5] | Potency [7] | outcome [8] | Potency [10] | Potency [11] | outcome [12] | outcome [13] | outcome [14] | outcome [15] | Potency [16] | outcome [17] | outcome [18]

O=C1NCCN1
inactive: Potency [1] | Potency [2] | Potency [19] | Potency [3] | Potency [4] | Potency [5] | Potency [6] | Potency [7] | outcome [8] | outcome [9] | Potency [10] | Potency [11] | outcome [12] | outcome [13] | outcome [14] | outcome [15] | Potency [16] | outcome [17] | outcome [18]

CCOC(=O)c1ccccc1OC
inactive: Potency [1] | Potency [2] | Potency [19] | Potency [3] | Potency [5] | Potency [7] | outcome [8] | outcome [9] | Potency [10] | outcome [12] | outcome [13] | outcome [14] | outcome [15] | Potency [16] | outcome [17] | outcome [18]

O=C(O)c1snc(Cl)c1Cl
inactive: Potency [1] | Potency [2] | Potency [19] | Potency [3] | Potency [4] | Potency [5] | Potency [6] | Potency [7] | outcome [8] | outcome [9] | Potency [10] | Potency [11] | outcome [12] | outcome [13] | outcome [14] | outcome [15] | Potency [16] | outcome [17] | outcome [18]

Cc1ccnc2ccccc12
inactive: Potency [1] | Potency [2] | Potency [19] | Potency [3] | Potency [5] | Potency [7] | outcome [8] | outcome [9] | Potency [10] | Potency [11] | outcome [12] | outcome [13] | outcome [14] | outcome [15] | Potency [16] | outcome [17] | outcome [18]

Cc1ccc(/C=N/n2c(-c3ccccc3)csc2=S)cc1
inactive: Potency [1] | Potency [2] | Potency [19] | Potency [3] | Potency [5] | Potency [7] | outcome [8] | outcome [9] | Potency [10] | Potency [11] | outcome [12] | outcome [13] | outcome [14] | outcome [15] | Potency [16] | outcome [17] | outcome [18]

CCn1nc(C)c2c1C(=O)NCC(c1ccc(O)cc1)=N2
inactive: Potency [1] | Potency [2] | Potency [19] | Potency [5] | Potency [7] | outcome [8] | Potency [10] | Potency [11] | outcome [12] | outcome [13] | outcome [14] | outcome [15] | Potency [16] | outcome [17] | outcome [18]

CCCC(=O)O[C@]1(C(=O)COC(=O)CC)CC[C@H]2[C@@H]3CCC4=CC(=O)CC[C@]4(C)[C@H]3[C@@H](O)C[C@@]21C
inactive: Potency [1] | Potency [2] | Potency [19] | Potency [3] | Potency [4] | Potency [6] | Potency [7] | outcome [8] | outcome [9] | Potency [10] | outcome [12] | outcome [13] | outcome [14] | outcome [15] | activity, negative = cytotoxicity [16] 0.636% [at 19 µM] | viability change, negative = cytotoxic [17] -0.096% [at 15.8 µM] | activation [18] -6.02% [at 15.8 µM]

CO[Si](C)(OC)OC
inactive: Potency [1] | Potency [2] | Potency [5] | Potency [6] | Potency [7] | outcome [8] | outcome [9] | Potency [10] | Potency [11] | outcome [12] | outcome [13] | outcome [14] | outcome [15] | Potency [16] | outcome [17] | outcome [18]

CCOC(=O)OCC
inactive: Potency [1] | Potency [2] | Potency [3] | Potency [5] | Potency [7] | outcome [8] | Potency [10] | outcome [12] | outcome [13] | outcome [14] | outcome [15] | Potency [16] | outcome [17] | outcome [18]

OC(CCCN1CCCCC1)(c1ccccc1)c1ccccc1
inactive: Potency [1] | Potency [2] | Potency [19] | Potency [3] | Potency [7] | outcome [8] | outcome [9] | Potency [10] | Potency [11] | outcome [12] | outcome [13] | outcome [14] | outcome [15] | Potency [16] | outcome [17] | outcome [18]

CC1=NN(c2ccc(C(=O)O)cc2)C(=O)C1
inactive: Potency [1] | Potency [2] | Potency [3] | Potency [5] | Potency [7] | outcome [8] | Potency [10] | Potency [11] | outcome [12] | outcome [13] | outcome [14] | outcome [15] | Potency [16] | outcome [17] | outcome [18]
